Assay outcomes (PubChem BioAssay)
This is a sample that favours compounds with a hit; in the whole collection about 4.6% have one here.
NALP3 yeast inh: inhibitors of NALP3 inflammasome in yeast. Yeast reconstituted NLRP3/ASC/caspase-1, beta-gal luminescence, 24 h. inhibition, % at 10 µM. actives 0.39% (n = 330,000);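 active = inhibition of 50% or more; inactive = inhibition below 50%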;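 also: plate controls were induced DMSO wells for no effect and uninduced yeast grown without galactose for full effect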
tim23-1 inh: growth inhibitors of tim23-1 mutant yeast; actives 1.3% (n = 330,000); inhibition, % at 20 µM; S. cerevisiae tim23-1 growth, BacTiter-Glo luminescence, 24 h;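 active = growth inhibition of the mutant yeast at or above 50%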;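 also: temperature-sensitive mutant grown at 25 °C; plate controls were DMSO-treated mutant yeast for no effect and medium wells lacking yeast for full effect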
tim10-1 inh: growth inhibitors of tim10-1 mutant yeast; S. cerevisiae tim10-1 ts strain growth, BacTiter-Glo, 24 h; inhibition, % at 20 µM; actives 2.2% (n = 330,000); AID 463190;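 active = inhibition of at least 40%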;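 also: mutant grown at 25 °C; 0% = DMSO wells with yeast and 100% = wells holding no yeast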
TIM10 inh: inhibits growth of TIM10 yeast strain | S. cerevisiae TIM10 strain growth, BacTiter-Glo luminescence, 24 h | inhibition, % at 10 µM | actives 1.4% (n = 330,000) | AID 463195;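 active = inhibition of 40% or more at the single tested concentration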;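 also: wild-type TIM10 isogenic control strain grown at permissive 25 °C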
SKKanGAS inh: inhibitors of SKKanGAS S. pyogenes growth in kanamycin (SK-promoter or general growth effect); BacTiter-Glo, 6 h; inhibition, % at 7.5 µM; actives 1.3% (n = 300,000);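 active = mean replicate score, as percent of positive control median, at least 50; inconclusive = mean below 50 but one replicate at or above 50; inactive = mean and every replicate below 50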;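 also: strain carries kanamycin resistance gene driven by streptokinase promoter and grows in 40 µg/ml kanamycin; loss of luminescence reflects streptokinase promoter inhibition or plain growth inhibition; 0% = median of DMSO wells and 100% = positive control at its reference dose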
PfHsp90 yeast 2: inhibits growth of yeast expressing Plasmodium falciparum Hsp90; S. cerevisiae expressing PfHsp90, BacTiter-Glo ATP, 48 h; yeast lacking PDR1 and PDR3 efflux regulators; inhibition, % at 9.4 µM; actives 0.32% (n = 310,000); AID 504621;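 active = every replicate shows inhibition above about 80%, whatever the replicate mean, limit read from the data; inconclusive = mean inhibition reaches the set limit but some replicate falls short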;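 also: 0% = DMSO neutral controls and 100% = 20 µM radicicol positive controls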
TIM10 conf: confirmation of TIM10 yeast growth inhibitors. shares compounds with TIM10 inh. S. cerevisiae tim10 strain growth, BacTiter-Glo luminescence, 24 h. inhibition, % at 10 µM. actives 63% (n = 4,600). AID 463215;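 active = inhibition of yeast growth at or above a set limit in either of two replicates at 10 µM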;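 also: this counterscreen used the strain with wild-type TIM10; 0% = yeast with DMSO and 100% = medium wells lacking yeast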
tim23-1 confirm: tim23-1 yeast growth inhibition, confirmed | shares compounds with tim23-1 inh | S. cerevisiae tim23-1 growth, BacTiter-Glo luminescence, 24 h | inhibition, % at 20 µM | actives 83% (n = 4,400);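 active = inhibition above about 39% in either of two replicate wells at 20 µM, limit read from the data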;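 also: temperature-sensitive tim23-1 mutant grown at 25 °C; 0% = DMSO wells with yeast and 100% = medium wells without yeast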
The depositor's hits bear a star; u = inconclusive; x = no result given.

SMILES | NALP3 yeast inh | tim23-1 inh | tim10-1 inh | TIM10 inh | SKKanGAS inh | PfHsp90 yeast 2 | TIM10 conf | tim23-1 confirm
CCC(C)(C)C1CCc2[nH]nc(C(=O)NCC3CC3)c2C1 (stereo unspecified) | 9 | 56* | 40 | 35 | x | 20 | x | 64*
CCOC(=O)c1ccc(NC(=O)NNC(=O)CCc2ccc(OC)cc2)cc1 | 16 | -9 | -4 | -3 | 12 | 10 | x | x
COc1ccc(N=Cc2cc(Cc3ccccc3Cl)cc([N+](=O)[O-])c2O)cc1OC | 16 | 80* | 12 | 60* | 40 | 111* | 48* | -27
CCOC(=O)C1CCN(C(=O)c2cc3cc4ccc(OC)cc4nc3o2)CC1 | 30 | 68* | 35 | 41* | 6 | -9 | 37* | 67*
CCOC(=O)CNc1c(-c2ccc(OC)cc2)nc2ccc(Cl)cn12 | 31 | 53* | 13 | 24 | 0 | -16 | x | 48*
COc1ccc(C(=O)/C=C/C(=O)N(Cc2ccc(F)cc2)C(C(=O)NC2CCCCC2)c2ccncc2)c(O)c1 (stereo unspecified) | 13 | 38 | 32 | 44* | 27 | 49 | 0 | x
CCOc1ccc(N2C(=O)CCC2=O)cc1 | -3 | 4 | 5 | 1 | 4 | x | x | x
CCOC(=O)CSc1nc(=O)n2cccc(C)c2n1 | 0 | -11 | -11 | 4 | -9 | 8 | x | x
CC(C)(C)c1ccc(OCC(=O)NCc2ccco2)c(Br)c1 | 27 | 56* | 34 | 34 | 7 | -24 | x | 62*
N/C(=N\OC(=O)c1cccc(Br)c1)c1ccc(Br)cc1 | 17 | 13 | -31 | 4 | 4 | -31 | x | x
O=[N+]([O-])c1ccc2nc(-c3ccc(OC(F)F)cc3)cn2c1 | 27 | -5 | -15 | -12 | -2 | -11 | x | x
COc1cc([N+](=O)[O-])cc2sc(NC(C)=O)nc12 | 11 | 7 | 1 | -6 | 1 | -7 | x | x
CCCC(=O)Nc1ccc(NC(=O)c2ccccc2)nc1 | -11 | 8 | -5 | 4 | 11 | 4 | x | x
O=C(COC(=O)CC1CCCC1)Nc1ccc(Cl)cn1 | 19 | 60* | 15 | 33 | x | -90 | x | 55*
Cc1ccc(-c2cc(-c3ccccc3Cl)[nH]n2)c(O)c1 | 25 | 65* | 25 | 51* | 110* | -9 | 65* | 9
CSC1=NC(=O)/C(=C\c2cccc3ccccc23)S1 | 0 | 76* | 12 | 41* | x | -7 | 26 | 51*
FC(F)(F)c1cccc(Sc2cc(C(F)(F)F)nc(-c3ccccn3)n2)c1 | 22 | 51* | 28 | 25 | 1 | 37 | x | 43*
O=C(COC(=O)c1ccc([N+](=O)[O-])s1)Nc1ncc(C(F)(F)F)cc1Cl | -11 | -12 | 9 | 65* | 10 | 1 | 72* | x
O=C1/C(=C/c2ccc(O)cc2)COc2ccccc21 | 49 | 78* | 39 | 46* | 12 | 4 | 36* | 50*
Cc1cc(N)n(-c2ccc(S(N)(=O)=O)cc2[N+](=O)[O-])n1 | 17 | -3 | -2 | -12 | 1 | -9 | x | x
CC(C)(C)C(=O)O/N=C(\N)c1c(Cl)cccc1Cl | 5 | 4 | 5 | 2 | 2 | -5 | x | x
Cc1c(C(=O)N2CCOCC2)sc(NC(=O)c2ccccc2F)c1C#N | 14 | 28 | -15 | 9 | 20 | 24 | x | x
O=C(Nc1nccs1)c1ccc(N2CCOCC2)c([N+](=O)[O-])c1 | 9 | 10 | 11 | -1 | -7 | 15 | x | x
C=CCC1(C#N)C(SC)=NC2=C(C(=O)CC(C)(C)C2)C1c1ccc(Br)cc1 (stereo unspecified) | 14 | 55* | 39 | 44* | 10 | -13 | 32* | 43*
CCc1cccc(CC)c1NC(=S)NCc1ccc2c(c1)OCO2 | 6 | 37 | 39 | 41* | -10 | -31 | 0 | x
SMILES | NALP3 yeast inh | tim23-1 inh | tim10-1 inh | TIM10 inh | SKKanGAS inh | PfHsp90 yeast 2 | TIM10 conf | tim23-1 confirm
O=C1OC[C@H]2CCCN2C(=O)[C@@H](CC(=O)N(CCO)Cc2ccccc2)C/C=C\CC[C@H]1Cc1ccc(F)cc1 | 23 | 24 | 30 | 4 | x | 22 | x | x
Clc1cccc(Nc2ncnc3ccc(Br)cc23)c1 | 23 | 54* | 34 | 48* | -1 | 5 | 44* | 50*
CCOC(=O)Cn1nc(C)c(NC(=O)c2ccc([N+](=O)[O-])c(C)c2)c1C | 1 | 5 | 9 | -9 | 0 | x | x | x
COc1ccc(C2=C3C(=O)OCC3Cc3ncn(Cc4ccccc4)c32)cc1 (stereo unspecified) | 3 | 20 | 17 | 3 | x | x | x | x
CCC(C)(C)C1CCc2[nH]nc(C(=O)NN)c2C1 (stereo unspecified) | 22 | 20 | 11 | -14 | 0 | 11 | x | x
O=C(Nc1ccc(NC(=O)c2ccc3c(c2)OCCO3)cc1)c1ccccc1 | 6 | -14 | -23 | -11 | 11 | -91 | x | x
NC(=S)N/N=C\c1ccccc1OCc1ccccc1 | 39 | 53* | 10 | 41* | -4 | -7 | -37 | 22
CCOC(=O)C1CCN(S(=O)(=O)c2ccc3c(c2)CCN3C(=O)C2CCC2)CC1 | 14 | 51* | 1 | 62* | -1 | 2 | 20 | 66*
Cc1cc(C)c(OCC(=O)Nc2cccc(NC(=O)c3ccco3)c2)c(Br)c1 | 30 | 55* | 18 | 45* | 27 | -2 | 29 | 44*
CCn1c(SCC(=O)N2CCC(C)CC2)nc2c(c1=O)SC(C)C2 (stereo unspecified) | 16 | 24 | -2 | 0 | -1 | -11 | x | x
O=C(C[n+]1ccccc1)Nc1ccc(Oc2ccccc2)cc1 | 30 | -3 | 1 | 5 | 1 | -6 | x | x
O=C(Nc1ccc(N2CCN(c3ncccc3C(F)(F)F)CC2)nc1)c1cccs1 | 35 | 67* | 37 | 45* | 5 | 14 | 53* | 82*
COc1cc(/C=C/C(=O)OCC(=O)Nc2oc(C)c3c(C)n[nH]c(=O)c23)ccc1OC(F)F | 9 | -15 | -13 | -32 | -5 | -1 | x | x
COc1ccc(-c2nc3ncccc3n2O)cc1 | 4 | 13 | 7 | -12 | 2 | 8 | x | x
O=C(COC(=O)c1ccccn1)Nc1ncc(C(F)(F)F)cc1Cl | 7 | 9 | 3 | -2 | -11 | 2 | x | x
COC(=O)c1[nH]c2cc(OC)ccc2c1NC(=O)CCN1CCCC(C)(C)C1 | -10 | 74* | -1 | -12 | -8 | 15 | x | 11
COc1ccc2cc3cc(C(=O)N4CCN(Cc5ccc6c(c5)OCO6)CC4)oc3nc2c1 | 37 | 68* | 39 | 40* | 9 | 1 | -3 | 83*
